Measurements published in PubChem BioAssay (NCI).
About 79,000 compounds went through this panel and 15% of them were active in at least one assay; those are over-represented in the sample as a whole. Unmarked numbers belong to inactive results. Activity calls are given as the source filed them. Rule as the data show it: active = growth inhibition above about 70%; inactive = the rest.

Tests used:
[1] = NCI Yeast Anticancer Drug Screen. Data for the rad50 strain (AID 155);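 also: 0% = growth of vehicle-only cultures of the same strain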; conditions: S. cerevisiae rad50 strain growth inhibition, stronger effect = higher value
How it was run: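 DNA repair mutant yeast, compound exposure, growth read-out; inhibition is taken relative to vehicle.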

[2] = NCI Yeast Anticancer Drug Screen. Data for the mec2-1 strain (AID 157); conditions: S. cerevisiae mec2-1 strain, stronger effect = higher value
How it was run: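 Compounds were applied to mec2-1 yeast cells. Their growth was then compared with that of vehicle-treated cultures to give growth inhibition.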

[3] = NCI Yeast Anticancer Drug Screen. Data for the sgs1 mgt1 strain (AID 161);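 also: 0% = growth of cultures given vehicle only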; conditions: S. cerevisiae sgs1 mgt1 strain, stronger effect = higher value
How it was run: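 Growth of a repair-deficient yeast mutant was monitored after compound treatment and expressed as inhibition relative to vehicle-treated cultures.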

[4] = NCI Yeast Anticancer Drug Screen. Data for the cln2 rad14 strain (AID 165);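 also: 0% = growth equal to vehicle treated cultures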; conditions: S. cerevisiae cln2 rad14 strain, stronger effect = higher value
How it was run: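 Strain: cln2 rad14 yeast, altered in cell cycle control and DNA damage repair. Read-out: growth inhibition vs vehicle.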

[5] = NCI Yeast Anticancer Drug Screen. Data for the bub3 strain (AID 167); conditions: S. cerevisiae bub3 mutant strain, stronger effect = higher value
How it was run: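 In this screen, a yeast mutant lacking normal mitotic checkpoint function is challenged with compound. Relative growth versus vehicle gives the inhibition value.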

[6] = NCI Yeast Anticancer Drug Screen. Data for the mlh1 rad18 strain (AID 175); conditions: S. cerevisiae mlh1 rad18 strain growth inhibition, stronger effect = higher value
How it was run: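 A repair-deficient yeast strain is exposed to test compound, and growth is scored relative to vehicle-treated controls.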

[7] = at 5.0 µM (retest, dose inferred, filed as 0.5)
[8] = at 50.0 µM (retest, dose inferred, filed as 5.0)

Row | Structure (SMILES) | growth inhibition [1, 7] | growth inhibition [1, 8] | growth inhibition ([1]; at 50.0 µM) | growth inhibition [2, 7] | growth inhibition [2, 8] | growth inhibition ([2]; at 50.0 µM) | growth inhibition [3, 7] | growth inhibition [3, 8] | growth inhibition ([3]; at 50.0 µM) | growth inhibition [4, 7] | growth inhibition [4, 8] | growth inhibition ([4]; at 50.0 µM) | growth inhibition [5, 7] | growth inhibition [5, 8] | growth inhibition ([5]; at 50.0 µM) | growth inhibition [6, 7] | growth inhibition [6, 8] | growth inhibition ([6]; at 50.0 µM)
1 | COc1ccc(C2SC(C)C(=O)N2c2nc(-c3nc(-c4ccc(Cl)cc4)cs3)cs2)cc1 (stereo not given) | 42% | 86% (active) | 45% | 17% | 99% (active) | 39.9% | 5% | 92% (active) | 69.3% | 4% | 99% (active) | 83.5% (active) | -17% | 99% (active) | 27.3% | 23% | 99% (active) | 77% (active)
2 | CC1(C)C/C(=N/NC(N)=S)C(=NO)/C(=N\NC(N)=S)C1 | 6% | 60% | 75% (active) | 2% | 40% | 62% | 9% | 61% | 77.4% (active) | -13% | 27% | 23.4% | 0% | 34% | 76.8% (active) | 2% | 59% | 74.5% (active)
3 | CCOC(=O)/C(=C/c1ccc(Cl)cc1)N(CC)CC | 16% | 15% | 64.3% | -21% | 20% | 55.2% | 2% | 18% | 54.3% | 43% | 58% | 76.2% (active) | 9% | 36% | 64.8% | -13% | -2% | 53.1%
4 | CC1=C(C(=O)Nc2ccc(C)cc2C)C(c2cccc([N+](=O)[O-])c2)C(C(=O)Nc2ccc(C)cc2C)=C(C)N1 | -17% | 50% | 28.6% | 12% | 74% (active) | 38.5% | -4% | 47% | 33% | 10% | 42% | 36.6% | 14% | 69% | 37.2% | 4% | 44% | 41.1%
5 | Cc1[nH]ccc2c(C)c3nc4ccccc4c3cc12 | 47% | 97% (active) | 90% (active) | 10% | 87% (active) | 88.3% (active) | 14% | 87% (active) | 90.5% (active) | 4% | 82% (active) | 82.9% (active) | 9% | 73% (active) | 89% (active) | 13% | 95% (active) | 90.3% (active)
6 | NC(N)=Nc1ccc(C(=O)Oc2c(Cl)cc([N+](=O)[O-])cc2Cl)cc1 | -30% | 46% | 48% | -6% | 28% | 30.2% | 4% | 65% | 71.1% (active) | -9% | 32% | 21.9% | -6% | 40% | 25.9% | 12% | 56% | 32.9%
7 | COCc1ccc([N+](=O)[O-])o1 | 17% | 89% (active) | 71.5% (active) | 1% | 35% | 21.6% | 11% | 76% (active) | 78.7% (active) | 6% | 24% | 7.65% | 2% | 36% | 1.2% | 17% | 84% (active) | 66.2%
8 | COc1ccnc2c1C(=O)c1nc3ccccc3c3ccnc-2c13 | 14% | 89% (active) | 81.2% (active) | -9% | 83% (active) | 79.8% (active) | 9% | 83% (active) | 81.5% (active) | 2% | 88% (active) | 80.8% (active) | -15% | 86% (active) | 81% (active) | 23% | 92% (active) | -21.9%
9 | Cc1ccc2nc(-c3ccc(N)cc3)sc2c1 | 9% | 42% | 75% (active) | -2% | 8% | 34.5% | -2% | 7% | 43.9% | -8% | -6% | 15% | 14% | 68% | 72.5% (active) | -1% | 19% | 41.3%
10 | CCCCCCCCCc1cccc(N2C(N)=NC(N)=NC2(C)C)c1 | 99% (active) | 88% (active) | 99.3% (active) | 100% (active) | 28% | 99.6% (active) | 99% (active) | 42% | 99.6% (active) | 99% (active) | 19% | 99% (active) | 98% (active) | 12% | 99.4% (active) | 99% (active) | 29% | 99.4% (active)
